Screening data deposited in PubChem BioAssay by several laboratories.
Only some compounds are listed: those with a hit (about 3.1% of all), similar ones and a draw of the others.
EBV LMP1 NFkB: EBV LMP1-driven NF-kappaB luciferase reporter inhibitors, primary screen, cell-based, luminescence, single point; LMP1-induced NF-kappaB luciferase reporter cells; 350,000 compounds, 0.69% hits; inhibition, % at 12.5 µM; AID 504558, 2011; in the data active = inhibition above about 41%;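 also: 0% = neutral control wells and 100% = reference inhibitor control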
TWEAK Fn14 block: inhibitors of TWEAK-Fn14 signaling, primary screen, luciferase reporter cells, uHTS; 360,000 compounds, 2% hits; TWEAK-stimulated Fn14 reporter cells, luciferase luminescence, 8 h; inhibition, % at 10 µM; in the data active = inhibition above about 50%
PAX8 inh HTS: inhibitors of PAX8-driven TPO luciferase reporter, primary screen, RMG-I cells, single concentration | SteadyGlo, 24 h | inhibition, % at 12.6 µM | 360,000 compounds, 1.2% hits;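 active = mean replicate inhibition at least 60% with every replicate also reaching 60%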;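 also: luciferase light reporting Pax8 driven TPO promoter activity; plate controls were median of neutral control wells for no effect and mitoxantrone controls for full effect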
LGR2 inh: inhibitors of bursicon-induced LGR2 CRE-luciferase signal, primary screen, cell-based, HEK293, CRE-luciferase reporter, bursicon stimulation; bursicon-stimulated, 4 h; inhibition, % at 9.99 µM; 380,000 compounds, 0.35% hits;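 active = drop in luminescence signal, shown as inhibition above about 50% in the replicate tests, limit read from the data, passing the limit was not always enough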;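 also: agonist challenge used bursicon conditioned medium at about half maximal strength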
TROY NFkB inh: inhibitors of TROY-driven NF-kB signaling, primary screen, Q293 LMP1-TROYcd cells, NF-kB luciferase, uHTS; inhibition, % at 10 µM; Q293 LMP1-TROYcd NF-kB luciferase reporter, 4 h; 360,000 compounds, 0.98% hits;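 active = compounds whose plate-normalised and pattern-corrected inhibition of the luciferase reporter signal at the single screening dose is 50% or more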
EWS-Fli inh: EWS/Fli-driven NR0B1 reporter inhibitors, primary screen, A673 cells, NR0B1 luciferase, luminescence, MLPCN library; viability-normalised; inhibition, % at 12.6 µM; 350,000 compounds, 0.67% hits;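 active = mean inhibition of at least 50% after viability correction, with every replicate also passing that limit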;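 also: firefly luciferase signal divided by Alamar Blue viability fluorescence both relative to DMSO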
Active calls of the source: *; ! = not confirmed by another sample.

For COc1ccc(-c2cnc3c(c2)C(=O)N([C@H](C)CO)C[C@H](C)[C@H](CN(C)Cc2cccc(C)c2)O3)cc1 the results were PAX8 inh HTS -2, LGR2 inh 6 and EWS-Fli inh 1.
Cc1nnc(NC(=O)c2nc(S(=O)(=O)Cc3ccccc3C)ncc2Cl)s1 was read as EBV LMP1 NFkB 81*, TWEAK Fn14 block 102*, PAX8 inh HTS 24, LGR2 inh -39 and TROY NFkB inh 28.
CCC(=O)Nc1cccc(C(=O)/C=C/c2cc(Br)ccc2OC)c1 was read as EBV LMP1 NFkB 67*, TWEAK Fn14 block 94* and TROY NFkB inh 6.
For O=C(c1cccs1)N1C[C@H](O)[C@@H](n2cc(C3CC3)nn2)C[C@@H]1c1ccccc1 the results were EBV LMP1 NFkB 5, TWEAK Fn14 block -3, PAX8 inh HTS 98*, LGR2 inh 11, TROY NFkB inh -4 and EWS-Fli inh 18.
Cc1ccc(NC(=O)CCN2C(=O)CSC2=O)c(C)c1 was read as EBV LMP1 NFkB 10 and TWEAK Fn14 block 74*.
Screening C[C@@H]1CN([C@@H](C)CO)C(=O)c2cc(NC(=O)C3CC3)ccc2O[C@@H]1CN(C)Cc1ccc(Cl)c(Cl)c1 returned EBV LMP1 NFkB 0, TWEAK Fn14 block 7, PAX8 inh HTS 18, LGR2 inh 29, TROY NFkB inh 19 and EWS-Fli inh 57*!.
Screening CCNC(=O)C[C@H]1CC[C@H]2[C@H](COc3ccc(NC(=O)Nc4ccc(C)cc4)cc3C(=O)N2C)O1 returned PAX8 inh HTS -10, LGR2 inh 6 and EWS-Fli inh -6.
CO[C@@H]1CN(C)C(=O)c2cc(NS(C)(=O)=O)ccc2OC[C@H](C)N(C(=O)CC2CC2)C[C@@H]1C was read as PAX8 inh HTS 1, LGR2 inh -17 and EWS-Fli inh -2.
For COc1ccc(S(=O)(=O)Nc2ccc3c(c2)C(=O)N([C@H](C)CO)C[C@H](C)[C@H](CN(C)Cc2ccc(Cl)c(Cl)c2)OCCCC[C@H](C)O3)cc1 the results were PAX8 inh HTS inconclusive, LGR2 inh -13 and EWS-Fli inh 3.
Screening CN1C(=O)c2cc(NS(=O)(=O)c3ccc(Cl)cc3)ccc2OC[C@@H]2O[C@H](CC(=O)N3CCc4ccccc4C3)CC[C@@H]21 returned PAX8 inh HTS 61*, LGR2 inh 23 and EWS-Fli inh 8.
CCCCn1c2c(c(=N)c3c1CCC3)CCC2 was read as EBV LMP1 NFkB 8, TWEAK Fn14 block 25, LGR2 inh 6 and TROY NFkB inh 18.
Screening COc1ccc(C(C(=O)NC2CCCCC2)N(C(=O)CCCC(=O)Nc2ccccn2)c2ccc3c(c2)OCCO3)cc1 (stereo not drawn) returned EBV LMP1 NFkB 1, TWEAK Fn14 block -1, LGR2 inh 0 and TROY NFkB inh 0.
`c1ccc(-c2ccc(-c3cn4c(n3)CCC4)cc2)cc1` gave EBV LMP1 NFkB -12, TWEAK Fn14 block 55* and TROY NFkB inh 30.
For C[C@@H]1CCCCO[C@@H](CN(C)C(=O)NC2CCCCC2)[C@H](C)CN([C@@H](C)CO)C(=O)c2cc(NC(=O)C3CCCCC3)ccc2O1 the results were PAX8 inh HTS 9, LGR2 inh -3 and EWS-Fli inh 7.
Screening COc1ccc(NC(=O)N(C)C[C@H]2Oc3c(NC(=O)C4CC4)cccc3C(=O)N([C@H](C)CO)C[C@H]2C)cc1 returned LGR2 inh 1 and EWS-Fli inh -5.
For COc1ccc(S(=O)(=O)Nc2ccc3c(c2)C(=O)N([C@@H](C)CO)C[C@H](C)[C@@H](CN(C)Cc2ccc4c(c2)OCO4)OCCCC[C@@H](C)O3)cc1 the results were PAX8 inh HTS 21, LGR2 inh 1 and EWS-Fli inh 2.
`COc1cccc(C(NC(C)=O)c2ccc3cccnc3c2O)c1` (stereo not drawn) gave EBV LMP1 NFkB 50*, TWEAK Fn14 block 15, PAX8 inh HTS 69*, LGR2 inh 11, TROY NFkB inh 10 and EWS-Fli inh 24.
For C[C@@H]1CN([C@H](C)CO)C(=O)c2cc(NS(=O)(=O)c3ccc(Cl)cc3)ccc2O[C@@H](C)CCCCO[C@@H]1CN(C)Cc1ccc(C(F)(F)F)cc1 the results were PAX8 inh HTS 5, LGR2 inh 17 and EWS-Fli inh -3.
Screening Cc1noc(C)c1NC(=O)Nc1cccc2c1O[C@H](CN(C)C(=O)Nc1ccc(F)cc1)[C@H](C)CN([C@H](C)CO)C2=O returned LGR2 inh 7 and EWS-Fli inh -14.
Screening O=C(Nc1ccccn1)c1onc2c1CCCC2 returned EBV LMP1 NFkB 41*, TWEAK Fn14 block 89*, LGR2 inh 79* and TROY NFkB inh 59*.
For CCCc1cc(=O)n2[nH]cc(-c3ccc(Cl)cc3)c2n1 the results were EBV LMP1 NFkB 44*, TWEAK Fn14 block 33, PAX8 inh HTS 29, LGR2 inh 9, TROY NFkB inh 31 and EWS-Fli inh 23.
Screening C[C@@H]1CCCCO[C@@H](CN(C)S(=O)(=O)c2ccc(Cl)cc2)[C@H](C)CN([C@H](C)CO)C(=O)c2cc(NS(=O)(=O)c3cccs3)ccc2O1 returned PAX8 inh HTS 70*, LGR2 inh 3 and EWS-Fli inh 16.
`COC(=O)C1=C(C(=O)c2ccccc2)C(c2ccccc2)n2nnnc2N1` (stereo not drawn) gave EBV LMP1 NFkB 63*, TWEAK Fn14 block 1, PAX8 inh HTS -5, LGR2 inh -9 and TROY NFkB inh -13.
Screening COc1ccc([Si](C)(C)[C@@H]2[C@@H](CCO)O[C@]3(C(=O)N(Cc4ccc(N5CCOC5=O)cc4)c4ccccc43)[C@H]2C)cc1 returned PAX8 inh HTS 97* and EWS-Fli inh 34.
`CN1CCN(c2ccc(-c3ccc4ccccc4n3)cc2)CC1` gave EBV LMP1 NFkB 83*, TWEAK Fn14 block 103*, PAX8 inh HTS 94*, LGR2 inh 102*, TROY NFkB inh 92* and EWS-Fli inh 93*.
For CN(C)C(=O)C[C@H]1CC[C@@H]2[C@H](COC[C@H](O)CN2CC2CC2)O1 the results were PAX8 inh HTS -10, LGR2 inh -1 and EWS-Fli inh -4.
For C[C@H](CO)N1C[C@H](C)[C@@H](CN(C)Cc2ccncc2)Oc2ccc(NC(=O)NC3CCCCC3)cc2CC1=O the results were PAX8 inh HTS 5, LGR2 inh 9 and EWS-Fli inh -6.
